Biological target: NADPH oxidase 5 (Homo sapiens) (UniProt Q96PH1)
Experiment: NOX5-dependent H2O2 signal modulators, primary screen, NOX inhibitor project, cell-based, HEK293-NOX5, Amplex Red fluorescence (AID 1161)
Conditions: HEK293-NOX5, ionomycin, 45 min, higher = more signal

Chain of NADPH oxidase 5 (Homo sapiens) (Q96PH1 whole entry, looked up): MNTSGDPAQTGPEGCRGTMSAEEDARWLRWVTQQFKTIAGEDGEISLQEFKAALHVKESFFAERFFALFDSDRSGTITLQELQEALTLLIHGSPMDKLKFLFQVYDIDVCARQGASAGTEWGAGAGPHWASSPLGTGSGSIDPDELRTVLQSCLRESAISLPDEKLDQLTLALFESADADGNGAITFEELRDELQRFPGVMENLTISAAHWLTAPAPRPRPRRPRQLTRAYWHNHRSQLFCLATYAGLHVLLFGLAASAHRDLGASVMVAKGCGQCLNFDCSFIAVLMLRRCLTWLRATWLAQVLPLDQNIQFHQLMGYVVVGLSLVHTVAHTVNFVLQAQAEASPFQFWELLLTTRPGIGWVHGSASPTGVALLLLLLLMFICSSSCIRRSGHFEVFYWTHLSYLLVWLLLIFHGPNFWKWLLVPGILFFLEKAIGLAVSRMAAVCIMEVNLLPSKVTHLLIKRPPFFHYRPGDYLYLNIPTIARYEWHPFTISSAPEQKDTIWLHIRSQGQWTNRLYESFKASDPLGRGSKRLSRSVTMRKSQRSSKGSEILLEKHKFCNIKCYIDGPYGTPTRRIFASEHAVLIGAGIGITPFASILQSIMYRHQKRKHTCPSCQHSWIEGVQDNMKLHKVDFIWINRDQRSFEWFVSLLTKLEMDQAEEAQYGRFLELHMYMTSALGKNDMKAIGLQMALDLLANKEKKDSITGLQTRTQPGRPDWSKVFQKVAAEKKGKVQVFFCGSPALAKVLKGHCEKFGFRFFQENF

Question: With COCCOC(=O)N1C(=O)[C@@]2(c3cc(C#Cc4ccc(OC)cc4)ccc31)[C@H](C(=O)N1CCCCCCC1)[C@H]1C(=O)O[C@H](c3ccccc3)[C@H](c3ccccc3)N1[C@@H]2c1ccc(O)cc1 as the compound, how does the z-score read?
Answer: -1.4

Question: How did the z-score turn out when COc1cc2c(cc1OC)CN(C(=O)[C@H]1[C@@H]3C(=O)O[C@@H](c4ccccc4)[C@@H](c4ccccc4)N3[C@@H](c3ccc(OCCO)cc3)[C@]13C(=O)Nc1ccc(C#CC4(O)CCCCCC4)cc13)CC2 was run?
Answer: 1.28

Question: Which z-score does the source give for CCCC[C@@H]1C[C@H]1[C@@H](NC(=O)c1cccnc1)c1ccc(-c2ccccc2)cc1 here?
Answer: 0.353

Question: For CON(C)C(=O)C=C1C[C@@H](c2cccc(Cl)c2)O[C@@H](c2cccc(Cl)c2)O1, which z-score is on record?
Answer: 0.0304

Question: How did the z-score turn out when COCCCNC(=O)[C@]1(CCC(=O)OC(C)(C)C)N=C(c2ccc(OCCCO)cc2)O[C@@H]1c1ccccc1 was run?
Answer: -0.139

Question: With C=CCOC(=O)[C@H]1[C@@H]2C(=O)O[C@@H](c3ccccc3)[C@@H](c3ccccc3)N2[C@@H](c2ccc(OCCOC(=O)[C@H]3C[C@H]4C(=O)N[C@@H](Cc5ccccc5)C(=O)N4[C@H]3c3ccc(O)cc3)cc2)[C@]12C(=O)Nc1ccc(I)cc12 as the compound, how does the z-score read?
Answer: 2.35

Question: For CC(C)(C)N1CC=CC23O[C@@H]4C=CCOC(=O)[C@@H]4[C@H]2C(=O)N(CCCO)[C@@H]3C1=O (stereo partly specified), which z-score is on record?
Answer: -1.09

Question: Which z-score does the source give for NCCCCCCNC(=O)[C@@H]1C[C@@H]2C(=O)N3CCC[C@H]3C(=O)N2[C@@H]1c1ccc(O)cc1 here?
Answer: -0.515

Question: CCCCC(CC)C(O)C1C=CC2C(=O)N(c3ccccc3)C(=O)C2N1Nc1ccc([N+](=O)[O-])cc1 (stereo unspecified) was tested. Which z-score did it give?
Answer: -1.33

Question: With C=C(COC)/C(=C/C[C@@H](OC(=O)c1ccncc1)c1ccc(CO)o1)c1cnc2ccccc2c1 as the compound, how does the z-score read?
Answer: -1.54

Question: With COCCCNC(=O)[C@@H]1c2ccccc2C(=O)N(Cc2ccccc2C(F)(F)F)[C@H]1c1ccc(CO)cc1 as the compound, how does the z-score read?
Answer: 0.498

Question: Which z-score does the source give for CCCN1C(=O)[C@]2(Cc3ccccc3)N=C(c3ccc(OCCCO)cc3)O[C@@H]2c2ccccc21 here?
Answer: -1.27

Question: Which z-score does the source give for CO[C@H]1O[C@H](CO)[C@@H](OC(=O)Nc2ccccc2-c2ccccc2)[C@H](OC(=O)Nc2ccc3c(c2)OCO3)[C@@H]1OC(=O)Nc1ccc2c(c1)OCO2 here?
Answer: -1.49

Question: For COCCOC(=O)N1C(=O)[C@@]2(c3cc(C#CC4(O)CCCCCC4)ccc31)[C@H](C(N)=O)[C@H]1C(=O)O[C@H](c3ccccc3)[C@H](c3ccccc3)N1[C@@H]2c1ccc(O)cc1, which z-score is on record?
Answer: 0.85

Question: With CC(CO)N1C(=O)[C@@H]2C3C(=O)OCCC/C=C\[C@H]3OC23C=CCN(Cn2nnc4ccccc42)C(=O)[C@@H]13 (stereo partly specified) as the compound, how does the z-score read?
Answer: 2.03

Question: How did the z-score turn out when C[C@]1(C(=O)NC2CC2)c2ccccc2C(=O)N(Cc2ccc(OC(F)(F)F)cc2)[C@H]1c1ccc(CO)cc1 was run?
Answer: 0.138

Question: With COc1ccc([Si](C)(C)[C@H]2[C@H](CCn3cc([C@H](O)c4ccccc4)nn3)O[C@@]3(C(=O)N(Cc4cccc(N5C(=O)c6cccc7cccc5c67)c4)c4ccccc43)[C@@H]2C)cc1 as the compound, how does the z-score read?
Answer: 1.56

Question: Which z-score does the source give for COc1ccc([Si](C)(C)[C@H]2[C@H](CCO)O[C@@]3(C(=O)N(Cc4cccc(N5CCCCC5=O)c4)c4ccccc43)[C@@H]2C)cc1 here?
Answer: 0.189

Question: How did the z-score turn out when O=C1O[C@@H](c2ccccc2)[C@@H](c2ccccc2)N2[C@@H](c3ccc(O)cc3)[C@]3(C(=O)Nc4ccc(C#CCCO)cc43)[C@@H](C(=O)NC[C@H](O)c3ccccc3)[C@H]12 was run?
Answer: -0.159

Question: With CC(C)CN1C(=O)[C@@]2(Cc3ccccc31)c1ccccc1C(=O)N(Cc1ccccc1C(F)(F)F)[C@H]2c1ccc(CO)cc1 as the compound, how does the z-score read?
Answer: 1.34

Question: With CC(C)C(O)C1C=CC2C(=O)N(C)C(=O)C2N1N(c1ccccc1)c1ccccc1 (stereo unspecified) as the compound, how does the z-score read?
Answer: -0.828

Question: How did the z-score turn out when C=CCC(OC(C)=O)[C@@H]1[C@@H](N(Cc2ccc(-c3ccccc3)cc2)C(=O)c2cccc3ccccc23)c2cc(OCCCO)ccc2N1C(=O)Cc1ccc2ccccc2c1 (stereo partly specified) was run?
Answer: -4.09

Question: With Cc1ccc(S[C@]2(C(=O)NC3CC3)CC(=O)N(Cc3ccccc3Cl)[C@@H]2c2ccc(CO)cc2I)cc1 as the compound, how does the z-score read?
Answer: 1.12

Question: Which z-score does the source give for O=C1NCC(=O)N2[C@@H]1C[C@@H](C(=O)O)[C@H]2c1ccc(O)cc1 here?
Answer: -1.29

Question: Which z-score does the source give for CC(C)CNC(=O)[C@@]1(c2ccc([N+](=O)[O-])cc2)CC(=O)N(C2CCCCC2)[C@@H]1c1ccc(CO)cc1I here?
Answer: 1.74

Question: For COc1ccc(NN2C(C(O)c3ccccn3)C=CC3C(=O)N(C4CCCCC4)C(=O)C32)cc1 (stereo unspecified), which z-score is on record?
Answer: -2.33

Question: For [N-]=[N+]=NCc1ccccc1C[C@@]1(C(N)=O)N=C(c2ccc(OCCCO)cc2)O[C@@H]1c1ccccc1CN=[N+]=[N-], which z-score is on record?
Answer: -1.66

Question: How did the z-score turn out when CN1C(=O)C2C=CC(C(O)c3c(F)cccc3Cl)N(Nc3ccccc3)C2C1=O (stereo unspecified) was run?
Answer: -2.51

Question: How did the z-score turn out when COC(=O)c1c(CC[C@@H](CO)NC(=O)N[C@H](Cn2cc(-c3ccccc3C)nn2)C(C)C)oc(C(C)=O)c1C(=O)OC was run?
Answer: -1.77

Question: Which z-score does the source give for C=CCOC(=O)[C@@H]1[C@H]2C(=O)O[C@H](c3ccccc3)[C@H](c3ccccc3)N2[C@H](c2ccc(OCCOC(=O)[C@H]3C[C@H]4C(=O)N[C@@H](CCCCN(C)C)C(=O)N4[C@H]3c3cccc(OCCO)c3)cc2)[C@@]12C(=O)Nc1ccc(I)cc12 here?
Answer: 1.29

Question: COc1ccc([Si](C)(C)[C@@H]2[C@@H](CCO)O[C@]3(C(=O)N(Cc4cccc(N5C(=O)c6ccccc6Oc6ccccc65)c4)c4ccccc43)[C@H]2C)cc1 was tested. Which z-score did it give?
Answer: 1.98

Question: Which z-score does the source give for C=CC[C@]1(C(=O)N(C)C)N=C(c2ccc(OCCCO)cc2)O[C@H]1c1ccccc1N=[N+]=[N-] here?
Answer: 0.668

Question: For COCCOC(=O)N1C(=O)[C@@]2(c3cc(C#CCC(C(=O)OC)C(=O)OC)ccc31)[C@H](c1ccc(OCCO)cc1)N1[C@H](c3ccccc3)[C@H](c3ccccc3)OC(=O)[C@H]1[C@@H]2C(=O)N1CCN(c2ncccn2)CC1, which z-score is on record?
Answer: -4.4

Question: Which z-score does the source give for COCCOC(=O)N1C(=O)[C@@]2(c3cc(C#CC4(O)CCCCCC4)ccc31)[C@H](c1ccccc1OCCO)N1[C@H](c3ccccc3)[C@H](c3ccccc3)OC(=O)[C@H]1[C@@H]2C(N)=O here?
Answer: -0.269

Question: For C=CCNC(=O)[C@H]1[C@@H]2C(=O)O[C@@H](c3ccccc3)[C@@H](c3ccccc3)N2[C@@H](c2ccccc2OCCO)[C@]12C(=O)N(C(=O)OCCOC)c1ccc(C#CC3=CCCCC3)cc12, which z-score is on record?
Answer: 1.58

Question: C=CCN1C(=O)[C@@]2(O[C@@H](CCn3cc([C@H](O)c4ccccc4)nn3)[C@H]([Si](C)(C)c3ccc(OC)cc3)[C@H]2C)c2ccccc21 was tested. Which z-score did it give?
Answer: -1.6

From PubChem BioAssay
